Source: PubChem
D1 ag: agonists of human D1 dopamine receptor | actives 1% (n = 360,000) | activation, % at 2 µM | HEK293 T-REx D1 cells, calcium flux, agonist mode; further: 0% is about no effect
Target sequence (P21728 whole entry, looked up): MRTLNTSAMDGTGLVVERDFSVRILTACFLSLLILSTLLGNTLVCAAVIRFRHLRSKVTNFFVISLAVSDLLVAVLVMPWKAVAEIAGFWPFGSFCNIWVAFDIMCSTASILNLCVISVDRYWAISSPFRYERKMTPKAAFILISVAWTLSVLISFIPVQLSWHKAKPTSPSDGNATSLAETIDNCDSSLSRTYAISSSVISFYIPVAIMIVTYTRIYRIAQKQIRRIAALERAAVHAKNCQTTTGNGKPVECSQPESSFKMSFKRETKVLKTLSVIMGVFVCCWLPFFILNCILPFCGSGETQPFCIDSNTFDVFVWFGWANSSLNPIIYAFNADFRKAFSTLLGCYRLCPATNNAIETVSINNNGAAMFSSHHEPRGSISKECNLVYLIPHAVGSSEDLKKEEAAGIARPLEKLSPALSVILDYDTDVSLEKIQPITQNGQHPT
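Tetracycline-induced HEK293 TREx D1 cells, force-coupled to calcium signalling, were dye-loaded with a no-wash calcium kit. Compound was pin-added after a 10 s baseline. Fluorescence was read kinetically at 1 cycle/s for 180 s, with calcium rises flagged as agonism.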
TRHR ag: agonists of human TRH receptor | P34981 | TRHR cells, calcium flux fluo-8, FDSS agonist mode | activation, % at 2 µM | actives 0.18% (n = 360,000); further: 0% is about no effect
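TRHR-expressing cells loaded with fluo-8 calcium dye; 23 nL library compound pin-transferred, kinetic FDSS fluorescence (Ex 480/Em 530) recorded about 180 s for agonist-induced calcium release, before a 10 nM TRH EC20 addition for potentiator mode.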
D1 PAM: enhances dopamine response at the human D1 receptor. actives 0.036% (n = 360,000). HEK293 TREx D1 cells, calcium flux, dopamine EC20 potentiation. AID 504651. P21728. potentiation, % at 10 µM; in the data active means potentiation above about 30%; further: 0% is about no effect
TRHR PAM: TRH receptor (human) allosteric enhancement. P34981. TRHR cells, fluo-8 calcium fluorescence, EC20 TRH enhancement. enhancement, % at 2 µM. actives 0.66% (n = 360,000). AID 493056; in the data active means enhancement above about 30%; further: 0% is about no effect
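Enhancer read-out: after compound pinning and an initial kinetic agonist-mode read, an EC20 of TRH (10 nM final) was injected and fluo-8 calcium signal (Ex 480/Em 530) followed at 1 s/cycle for 100 cycles in TRHR-expressing cells.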
D1 antagonist: human D1 dopamine receptor antagonism | P21728 | activity change, negative = inhibition, % at 10 µM | actives 3.2% (n = 360,000) | AID 504652 | HEK293 TREx D1 cells, calcium flux, dopamine EC80; hits give low values; in the data active means activity change below about -30%; further: on the % scale 0 is the no-effect control and ±100 the full control effect
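Tetracycline-induced HEK293 Trex D1 cells, force-coupled to calcium, dye-loaded; compounds added and read 180 s, then EC80 dopamine added and calcium flux tracked kinetically another 180 s.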
An asterisk follows results filed as active; · = no result shown. Compounds with a hit are over-represented: about 4.7% of the library has one in this group of screens. Unless noted, no stated cut-off is given here; in the data, active means activation above about 30%; inactive means the rest.

SMILES | D1 ag | TRHR ag | D1 PAM | TRHR PAM | D1 antagonist
COc1cccc(CNC(=O)c2cc(C)nc3ccccc23)c1 | 3 | -1 | -6 | 10 | -39*
CCOC(=O)c1cccc(NC(=O)N2Cc3ccccc3Oc3ncccc32)c1 | 1 | 2 | -2 | 2 | 20
CC1CCc2nn(CC(=O)NCCCN3CCCC3=O)cc2C1 (stereo unspecified) | 1 | 0 | · | -5 | 21
COc1ccc(Nc2nc(N)c([N+](=O)[O-])c(N3CCCC3)n2)cc1 | 4 | 0 | -6 | 3 | 8
O=[N+]([O-])c1ccc(Oc2ccc(S(=O)(=O)Nc3ccccc3)cc2)cc1 | 55* | 4 | -9 | -5 | -21
Oc1c(CN2CCN(c3ccccc3)CC2)cc(Br)c2cccnc12 | 0 | 1 | -3 | 16 | -87*
CCOc1ccc(C(=O)Nc2cc(S(=O)(=O)Nc3ccccc3Cl)ccc2N2CCOCC2)cc1 | 6 | -1 | -2 | 40* | -14
Cn1nccc1NC(=O)Nc1cccc(Cl)c1Cl | 4 | 0 | -15 | 10 | -33*
CCc1cccc(C)c1NC(=S)NCc1ccc2[nH]c(C)cc2c1 | 0 | 0 | -2 | -7 | -1
CC(C)Cn1cnc2c1c(=O)[nH]c(=O)n2Cc1ccccc1 | 2 | -1 | -2 | 6 | -47*
COc1cccc(CNc2nnnn2C)c1 | 8 | -1 | -2 | 11 | -9
CCc1ccccc1NC(=O)COc1cccc(-n2cnnn2)c1 | 44* | -2 | · | 7 | -20
Cc1cc2c(s1)c1cnn(Cc3cc(F)c(F)c(F)c3F)c(=O)c1n2C | -2 | 0 | 13 | 2 | -11
COc1cc(NC(=O)Cn2cc(S(=O)(=O)c3ccccc3)c(=O)c3ccccc32)cc(OC)c1 | 0 | 0 | -1 | 1 | 4
Cc1ccc(N2CCN(C(=S)Nc3ccc(Cl)cc3)CC2)cc1 | 4 | 1 | -2 | 10 | -4
O=C(CN1C(=O)COc2ccc(S(=O)(=O)N3CCCC3)cc21)N1CCN(c2ccccc2F)CC1 | -1 | -1 | -2 | -7 | 3
CSCCC(NC(=O)c1ccco1)C(=O)OC(C)C(=O)NC(=O)NC1CCCCC1 (stereo unspecified) | 1 | 52* | -4 | -2 | 3
CCOc1cc(C(=O)OCC(=O)c2cc(C)n(CC3CCCO3)c2C)ccc1OCC(=O)N1CCOCC1 (stereo unspecified) | 5 | 2 | -1 | 38* | 3
CNC(=O)c1cnc2sc(N3CCCCCC3)nn2c1=O | 2 | -1 | 0 | -4 | -6
COc1ccc(C(=O)Nc2ccc(F)cc2F)cc1OC | 0 | 0 | -6 | -3 | 2
CCOc1ccc(C(=O)Nc2cccc(-c3nc4cc(Cl)cc(Cl)c4o3)c2)cc1 | 0 | 0 | -2 | 35* | 6
CCOC(=O)Cc1csc(NC(=S)NC(=O)c2ccccc2)n1 | 9 | 8 | -6 | 3 | 9
CCOC(=O)c1cc(-c2ccccc2)n(CCC(=O)Nc2ccc(C)cc2Cl)c1C | 15 | 1 | -7 | -4 | 10
O=C(NCC(c1ccco1)N1CCCC1)c1ccc(S(=O)(=O)Nc2ccc(F)cc2)cc1 (stereo unspecified) | 51* | 7 | · | 5 | -21
O=c1c(Cl)c2oc3ccccc3nc-2c2ccccc12 | 75* | 18 | 0 | 13 | 49
SMILES | D1 ag | TRHR ag | D1 PAM | TRHR PAM | D1 antagonist
NC(N)=Nc1cc2ccccc2c2ccccc12 | 0 | 0 | -8 | 7 | -70*
COc1cccc(NC(=S)NN2CCN(C)CC2)c1 | 1 | 0 | -10 | 1 | 3
COc1ccc(OCC(O)CNC(=O)Nc2ccc(C(C)(C)C)cc2)cc1 (stereo unspecified) | 1 | -1 | -11 | -2 | 2
COc1ccccc1NC(=O)CSCc1cc(=O)c2c(C)cc(C)cc2[nH]1 | 2 | -1 | -3 | -7 | -4
CCOc1ccc(NC(=O)CCCc2nnc3n(C)c(=O)c4sccc4n23)cc1 | -1 | 0 | -2 | 12 | 8
Cc1occc1C(=O)N/N=C/C=C/c1ccccc1 | -1 | 0 | 9 | -2 | -11
C=C(C)C(=O)Nc1cccc(C2=NOC3(C2)C[C@@H](C(N)=O)N(C(=O)c2ccc(OC)cc2)C3)c1 (stereo partly specified) | 1 | 0 | -7 | 6 | -33*
Clc1ccc(Cn2c(-c3cccnc3Cl)nc3ccccc32)cc1 | 2 | 1 | -7 | -4 | -45*
Cc1cccc(Cn2cc3c(=O)n(CC(=O)Nc4c(C)cccc4C)nc-3c3cc(F)ccc32)c1 | 1 | -1 | -1 | -11 | 0
Cc1ccc(C)c(Cn2c(=O)cc(C(F)(F)F)c3c(C)nn(C)c32)c1 | 4 | 0 | -6 | 2 | 11
Cc1ccc(CC(=O)NC2CCSC2=O)cc1 (stereo unspecified) | 5 | -2 | -4 | 1 | -6
Cc1ccc(S(=O)(=O)NCc2ccc3c(c2)OCO3)cc1C | -1 | 0 | -6 | -4 | -14
O=C(NCCC1=CCCCC1)c1ccc2c(c1)ncn2-c1ccc(F)c(F)c1 | 3 | 0 | -2 | -1 | 0
CN1CCN(Cn2cc(/C=C/C(=O)c3ccccc3)c3ccccc32)CC1 | 6 | 1 | -5 | 3 | -5
O=C(CNC(=O)c1ccc(Cl)cc1)OC(C(=O)Nc1cc(C(F)(F)F)ccc1Cl)c1ccccc1 (stereo unspecified) | 2 | 1 | 5 | -4 | 25
Cc1ccc(F)cc1NC(=O)CCOc1ccccc1 | 6 | -1 | -7 | -7 | -31*
Cc1nc2sc(C(N)=O)c(N)c2c2c1CCCC2 | 4 | -3 | -3 | -2 | -30*
N#Cc1c(-c2ccccc2Cl)cc(C2CC2)nc1N | 99* | 13 | 7 | 24 | 21
Cc1cccc(C(=O)Nc2ccccc2SCc2cc(=O)c3cccc(C)c3[nH]2)c1 | 1 | -1 | 0 | -5 | -13
CCOc1cccc2sc(N(CCCN(C)C)C(=O)c3ccc(C(=O)c4ccccc4)cc3)nc12 | 43* | 1 | -2 | -1 | -33*
Cc1ccc(Cl)cc1NC(=O)c1oc2ccc(S(=O)(=O)N3CCCCC3)cc2c1C | -2 | 0 | 0 | 0 | -3
COc1ccc2c(c1)c1c(c(=O)n(-c3ccccc3C)c(=O)n1Cc1cccc(C(F)(F)F)c1)n2C | 3 | 1 | 0 | 3 | -5
CCCCN(C)CC(O)Cn1cc(/C=C/C(=O)c2ccc(OC)c(OC)c2)c2ccccc21 (stereo unspecified) | 63* | 22 | -3 | -5 | -7
